Compound activity: PubChem BioAssay, National Center for Advancing Translational Sciences (NCATS)
Sampled rows, rich in hits. Any-hit rate of the full collection: about 9.8%.
CBFb-RUNX1 inh: blocks binding between human CBF-beta and RUNX1. Q01196+Q13951. AlphaScreen CBFb-His/RUNX1-biotin binding, biochemical. Potency, µM (doses to about 59.8 µM), inactives show top-dose activity, negative = inhibition, usual class: inhibitors. 230,000 tested, under 10 active. AID 1477; active means well fitted curve in the direction sought with a large enough effect; inconclusive means small, poorly fitted or top-dose-only effect, or another doubt; inactive means no such curve, though single readings can be large; an effect the other way counts as inactive or inconclusive; further: % of control where 0% means no effect
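Room-temperature protein-protein interaction test with 30 nM each of His-tagged CBF-beta and biotinylated RUNX1, 15 min with compound, then 90 min with nickel plus streptavidin beads. Signal read in AlphaScreen mode.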
KDM4E inh: inhibitors of human JMJD2E histone demethylase; B2RXH2; hit rate 1.6% among 230,000; JMJD2E catalytic domain, FDH-coupled NADH fluorescence (FDH is formaldehyde dehydrogenase); Potency, µM (doses to about 57.1 µM), for inactives: top-dose activity change, negative = inhibition, usual class: inhibitors;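 further: potency means the concentration at half of the fitted maximal effect; 0% = wells with enzyme and -100% = buffer wells without enzyme; nearly all actives have a fitted effect of over 50% in size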
Target sequence (B2RXH2 1-337 limits assumed): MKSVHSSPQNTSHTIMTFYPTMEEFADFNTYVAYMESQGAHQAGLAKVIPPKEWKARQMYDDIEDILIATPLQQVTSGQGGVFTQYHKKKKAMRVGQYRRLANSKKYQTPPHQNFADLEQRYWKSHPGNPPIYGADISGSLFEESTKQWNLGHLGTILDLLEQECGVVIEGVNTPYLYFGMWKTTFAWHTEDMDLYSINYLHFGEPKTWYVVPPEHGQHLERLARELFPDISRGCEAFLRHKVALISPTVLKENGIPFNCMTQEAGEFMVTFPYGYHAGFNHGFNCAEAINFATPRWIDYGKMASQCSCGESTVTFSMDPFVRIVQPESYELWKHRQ
HTT ATP protect: Huntington cell model cytoprotection by ATP luminescence. PC12 HTT-Q103 induced, cytoprotection, ATP luminescence, 40 h. Potency, µM (highest dose often 56.4 µM), inactives show cytoprotection (ATP increase), actives largely listed as activators. hit rate 0.14% among 230,000; active means well fitted curve in the direction sought with a large enough effect; inconclusive means small, poorly fitted or top-dose-only effect, or another doubt; inactive means no such curve, though single readings can be large; an effect the other way counts as inactive or inconclusive; further: potency means the concentration at half of the fitted maximal effect; % of control where 0% means no effect; nearly all actives have a fitted effect of over 45% in size
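Huntington model: PC12 line, ecdysone-inducible HTTQ103 exon1–GFP, tebufenozide 100 nM. Test articles in a dose series. Endpoint luminescence from cellular ATP.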
HTT aggregate: reduces HttQ103-GFP aggregates in PC12 cells | PC12 HttQ103-GFP aggregates, Acumen cytometry, 40 h | hit rate 1.1% among 220,000 | AID 1688 | Potency, µM (top dose mostly 46.1 µM), for inactives: top-dose activity change, negative = inhibition, usual class: inhibitors; active means well fitted curve in the direction sought with a large enough effect; inconclusive means small, poorly fitted or top-dose-only effect, or another doubt; inactive means no such curve, though single readings can be large; an effect the other way counts as inactive or inconclusive; further: potency means the concentration at half of the fitted maximal effect; on the % scale 0 is the no-effect control and ±100 the full control effect; nearly all actives have a fitted effect of over 60% in size
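Aggregates are detected as GFP objects 1–25 µm with signal 6 STDEV over background in lysates of induced PC12 cells. These carry Huntingtin exon 1 with 103 glutamines fused to GFP under an ecdysone promoter; compounds titrated.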
HPGD inh: HPGD (human) dehydrogenase inhibition; P15428; purified HPGD, NADH fluorescence kinetic, PGE2 substrate; Potency, µM, for the others: at the top dose activity change, negative = inhibition, actives largely listed as inhibitors; hit rate 4.3% among 150,000; AID 894; further: potency means the concentration at half of the fitted maximal effect; on the % scale 0 is the no-effect control and ±100 the full control effect
Target sequence (P15428 whole entry, looked up): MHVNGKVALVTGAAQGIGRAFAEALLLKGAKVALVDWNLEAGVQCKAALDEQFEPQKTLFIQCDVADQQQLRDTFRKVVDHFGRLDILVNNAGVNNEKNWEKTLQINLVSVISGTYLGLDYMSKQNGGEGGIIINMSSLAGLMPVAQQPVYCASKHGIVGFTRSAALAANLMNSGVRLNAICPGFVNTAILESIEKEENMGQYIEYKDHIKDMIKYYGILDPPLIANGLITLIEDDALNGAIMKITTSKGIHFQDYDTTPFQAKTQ
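20 nM HPGD preincubated 15 min at room temperature with compound in 50 mM Tris-HCl pH 8, 0.01% Tween 20. Started with 1 mM NAD+ and 30 uM prostaglandin E2; NADH fluorescence (360/450 nm) read 5 times over 30-s intervals, last minus first.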
ALDH1A1 inh: inhibitors of human aldehyde dehydrogenase 1A1; Purified ALDH1A1, NADH fluorescence, propionaldehyde substrate; AID 1030; Potency, µM (titrated, usually from 75.3 µM), for inactives: at the highest dose activity, negative = inhibition, hits mostly inhibitors; hit rate 7.3% among 220,000; P00352;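 further: potency means the concentration at half of the fitted maximal effect; plate controls were no enzyme wells and a reference inhibitor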
Numbers without * were called inactive; u = inconclusive; x = no result shown; [ ] = another dose, or the depositor's remark. Unless noted, the call rests on the fitted dose curve; in most records, active means well fitted inhibition curve with a large enough effect (not every such curve was filed as active); inconclusive means small, poorly fitted or top-dose-only effect, or another doubt; inactive means no such curve, though single readings can be large or run the other way.

SMILES	CBFb-RUNX1 inh	KDM4E inh	HTT ATP protect	HTT aggregate	HPGD inh	ALDH1A1 inh
C=CCC1(Cl)C(=O)C(Cl)=C(N2CCN(C)CC2)C1(OC)OC (stereo not given)	2.3%	-4.8%	-3.6%[10 µM]	7.1%[9.22 µM]	x	x
COC(=O)c1ccc(-n2c(C)cc(C(=O)CCl)c2C)cc1	-3.0%	3.1%	-20.5%	u	x	0.447µM*
CSC1=NSC2=NC(=O)/C(=C/c3coc4ccccc4c3=O)C(=N)N12	-8.0%	u	x	27.7%	u	u
CCc1c(C)nc(SCC(=O)Nc2ccc(Br)cc2)[nH]c1=O	-0.8%	4.1%	-8.5%	u	14.1µM*	3.9%
Cc1cccc(N(CC(=O)NC(C)(C)C)C(=O)CNC(=O)c2cccs2)c1C	5.8%	4.3%	-8.0%[10 µM]	7.9%[9.22 µM]	x	x
CN1c2ccccc2N(C)C1(C)c1ccccc1	-7.0%	6.9%	-19.0%[10 µM]	-14.4%	-10.9%	u
O=C1C=CC(=O)N1c1ccc(OC(F)F)cc1	-5.3%	2.8%	x	u	7.08µM*	0.708µM*
O=C(Cc1ccc(Cl)cc1)Nc1cccc(S(=O)(=O)Nc2ccccc2F)c1	4.6%	2.5%	-5.2%[10 µM]	-22.0%	-5.6%	4.3%
CCC(=O)N1CCN(c2nc(C)nc3sc(C)c(C)c23)CC1	2.9%	4.7%	-24.6%[10 µM]	-24.8%	u	-0.2%
COC(=O)Oc1ccccc1C(=O)O	x	u	x	x	u	-0.7%
COc1cc(C2CC(=O)N(CC(=O)NCC3CCCO3)c3ccccc3S2)cc(OC)c1OC (stereo not given)	5.4%	2.9%	-40.1%	15.4%	x	u
C=CCN(CC=C)S(=O)(=O)c1ccc(NC(=S)NC(=O)c2ccco2)cc1	-1.7%	-0.5%	-11.8%	-19.8%	-14.1%	22.4µM*
Oc1ccc(/C=N/Nc2nc(N3CCCC3)nc(N3CCCC3)n2)cc1O	4.1%	17.8µM*	-34.1%[10 µM]	-19.3%[9.22 µM]	x	12.6µM*
COC(=O)C1=C(C)NC(C)=C(C(=O)OC)C1c1ccc2ccccc2n1	0.7%	-26.4%	9.6%	24.1%	-8.4%	-8.9%
Cn1c(=N)c(S(=O)(=O)c2ccccc2)cc2c(=O)n3ccccc3nc21	4.1%	u	-17.3%	3.16µM*	u	u
Cc1cc(NC(=O)c2ccc3c(c2)C(=O)N(Cc2ccccc2)C3=O)no1	-3.8%	5.8%	-71.4%	-24.6%	x	-1.2%
CCCC(C)NC(=O)CSc1nnc2ccccn12 (stereo not given)	7.2%	u	-23.4%	-1.4%	x	-6.8%
O=[N+]([O-])c1ccccc1-c1ccc(/C=N/n2cnnc2)o1	-3.2%	5.8%	7.0%	11.3%	15.8µM*	-9.8%
CN(c1ccccc1)S(=O)(=O)c1cccc(NC(=O)Cn2cnc3c2c(=O)n(C)c(=O)n3C)c1	-2.8%	-0.5%	20.5%[10 µM]	u	x	11.7%
O=[N+]([O-])c1cc2c(cc1/C=N\NS(=O)(=O)c1ccccc1)OCO2	3.6%	23.4%	3.8%[10 µM]	-13.0%	-27.1%	1.58µM*
CS(=O)(=O)N(CC(=O)NCc1ccco1)c1ccc(OCc2ccccc2)cc1	-0.7%	-18.8%	-24.9%	13.1%	x	18.9µM*
Cc1ccc(C)c(N2CCN(C(=O)C34CC5CC(C3)CC(n3nnc(C)n3)(C5)C4)CC2)c1	-0.1%	-4.1%	8.7%[10 µM]	2.2%[9.22 µM]	x	x
COCCNS(=O)(=O)c1cc(C)c(C)cc1C	8.3%	3.7%	2.4%[10 µM]	4.1%	-0.5%	-7.0%
COC(=O)c1n[nH]n(-c2cc(Cl)cc(Cl)c2)c1=O	0.0%	2.6%	9.5%[10 µM]	-8.1%[9.22 µM]	x	10µM*
CCOC(=O)c1sc(Nc2nc(OC)cc(OC)n2)nc1C	-1.0%	u	-4.8%[10 µM]	-5.2%[9.22 µM]	x	u
CC[C@@H](C)[C@@H](CO[C@@H](Cc1ccccc1)C(=O)N[C@@H](CCS(C)(=O)=O)C(=O)OC(C)C)NC[C@@H](N)CS	20.5%	x	-65.5%	x	x	15.8µM*
Cc1ccc(COc2ccsc2C(=O)NNC(N)=S)cc1	2.0%	14.8%	-16.4%	13.1%	x	2.5%
